About 1,500 (65%) of roughly 2,300 compounds were called active. The set was probably picked from earlier hits. The list shows a part of the results. Entries with a potency or affinity are not part of this list. Unmarked numbers belong to inactive results. The rule behind the calls is not given here.
Test: replicating M. tuberculosis growth inhibition, dose response, non-replicating M. tuberculosis project, H37Rv (AID 492952);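 note: Mycobacterium tuberculosis grown in culture; growth inhibition read after a week of incubation; 0% = bacteria alone untreated and 100% = bacteria with high antibiotic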
Conditions: series mostly up to 50 µM; inhibition: at the top concentration
In the case of O=C(c1ccco1)N1CCN(c2ccc(F)cc2)CC1, the “inhibition” value is reported as 4.57%.
With O=C(NCCC1CCCC1)c1cccs1 the “inhibition” value was -4.94%.
With CC(=O)N1CCC(=NNC(=O)c2cccs2)CC1 the “inhibition” value was 2.67%.
In the case of N/C(=N\OC(=O)CC1CCCCC1)c1ccncc1, the “inhibition” value is reported as 1.58%.
In the case of O=C(COC(=O)C1CCCCC1)Nc1ccccc1OC(F)F, the “inhibition” value is reported as -25.5%.
For O=C(COC(=O)CC1CCCC1)Nc1ccc(OC(F)F)cc1, the “inhibition” value was -0.34%.
With Cc1ccc(CO/N=C/c2c(O)cc(C)oc2=O)cc1 the “inhibition” value was 2.02%.
For O=C(Nc1ccccc1F)c1ccc(Br)o1, the “inhibition” value was -3.44%.
With Cc1ccc(CCC(=O)Nc2ccccc2F)s1 the “inhibition” value was 18.7%.
With NC(=O)C1CCN(C2CC(=O)NC2=O)CC1 (stereo not given) the “inhibition” value was -5.72%.
For COc1ccc(OCCSc2nnc(Cc3cccc4ccccc34)n2N)cc1, the “inhibition” value was -6.56%.
For N/C(=N\OC(=O)c1cccs1)c1ccccc1, the “inhibition” value was 2.45%.
In the case of CC1(C)CC(=O)C(C2NCCc3ccccc32)=C(O)C1 (stereo not given), the “inhibition” value is reported as 4.03%.
In the case of CCCc1cc(C(=O)Nc2cccc(C(C)=O)c2)no1, the “inhibition” value is reported as -0.8%.
In the case of O=C(Nc1ccccc1F)c1ccc(CSc2ccccc2)o1, the “inhibition” value is reported as -1.3%.
For Cc1cc(C(=O)NNc2cc(Cl)ccc2Cl)no1, the “inhibition” value was 7.55%.
With C[C@@H]1CN=C2N(CCNC(=O)CCC3CCCCC3)[C@H](Cc3ccc(O)cc3)CN21 the “inhibition” value was 6.51%.
For O=C(CN1CCC(Cc2ccccc2)CC1)NC(=O)NC1CCCCC1, the “inhibition” value was 7.51%.
For CC(C)[C@H]1CN=C2N(C[C@H](C)NC(=O)CCC3CCCCC3)[C@H](Cc3ccc(O)cc3)CN21, the “inhibition” value was 0.35%.
With CCCC(=O)N1CCC(Cc2ccccc2)CC1 the “inhibition” value was -6.45%.
For COc1cc(C=O)ccc1OCCCCOc1ccccc1[N+](=O)[O-], the “inhibition” value was -2.84%.
With CCc1ccc(C2=C/C(=C/c3cccnc3)C(=O)O2)cc1 the “inhibition” value was 1.91%.
With C/C(=N\Nc1ccc(Cl)cc1)c1c(O)cc(C)oc1=O the “inhibition” value was -6.6%.
In the case of CN(C)c1ccc(NC(=O)COC(=O)c2cc(Cl)ccc2[N+](=O)[O-])cc1, the “inhibition” value is reported as 16.4%.
In the case of O=C(Nc1cccc(Cl)c1)C1COc2ccccc2O1 (stereo not given), the “inhibition” value is reported as 5.4%.
With O=C(Nc1ccc([N+](=O)[O-])cc1)C1COc2ccccc2O1 (stereo not given) the “inhibition” value was -1.93%.
In the case of O=C(Nc1ccc(Cl)cn1)C1COc2ccccc2O1 (stereo not given), the “inhibition” value is reported as -9.66%.
With O=C(Nc1cccc([N+](=O)[O-])c1)C1COc2ccccc2O1 (stereo not given) the “inhibition” value was -1.31%.
With Cn1cccc1/C=N\NC(=O)C1COc2ccccc2O1 (stereo not given) the “inhibition” value was 2.74%.
With CC(C)NC(=O)C1COc2ccccc2O1 (stereo not given) the “inhibition” value was 5.57%.
With COc1ccc2c([N+](=O)[O-])c(N3CCCC3)[nH]c2c1 the “inhibition” value was 11.5%.
In the case of COc1ccc(NC(=O)COc2ccccc2)cc1Cl, the “inhibition” value is reported as 20%.
For COC(=O)c1cccc(NC(=O)COc2cccc([N+](=O)[O-])c2)c1, the “inhibition” value was 3.64%.
With CN(C)S(=O)(=O)Oc1ccc(C(=O)Nc2cccc(C(F)(F)F)c2)cc1 the “inhibition” value was 0.37%.
In the case of C=C(C)C1Cc2cc3ccc(=O)oc3cc2O1 (stereo not given), the “inhibition” value is reported as -6.72%.
With COCCNC(=O)CC(=O)N/N=C/c1cccc(C(=O)OC)c1 the “inhibition” value was -0.54%.
With O=C(CCc1c[nH]c2ccccc12)Nc1ncccc1O the “inhibition” value was 4.85%.
For O=C(COC(=O)CCC(=O)c1ccc(F)cc1)Nc1ccccc1, the “inhibition” value was -0.44%.
In the case of COc1cccc(NC(=O)COC(=O)Cc2ccc(Br)cc2)c1, the “inhibition” value is reported as 6.93%.
For CC(=O)c1ccc(NC(=O)C(Cc2ccccc2)n2cccc2)cc1 (stereo not given), the “inhibition” value was 1.69%.
In the case of Cc1cc(C(=O)NNc2ccc(Cl)cc2)no1, the “inhibition” value is reported as 4.74%.
In the case of Cc1ccc(CSCCNC(=O)c2cccc([N+](=O)[O-])c2)cc1, the “inhibition” value is reported as 26%.
For COc1ccc(NC(=O)c2cc([N+](=O)[O-])ccc2O)cc1, the “inhibition” value was 25.4%.
With COc1ccc([C@@]2(O)c3c(ccc(CC=C(C)C)c3O)NC(=O)[C@@H]2OC)cc1 the “inhibition” value was -7.91%.
With CN1/C(=C\C=N\NC(=O)c2cccnc2)C(C)(C)c2ccccc21 the “inhibition” value was 17.1%.
With C/C(CC(=O)Nc1ccc(C)c(Cl)c1)=N\NC(=O)c1ccco1 the “inhibition” value was 1.14%.
For CCc1cccc(OCCCn2ccnc2)c1, the “inhibition” value was 2.96%.
For O=Cc1ccc(OC2OCCOC2Oc2ccc(C=O)cc2)cc1 (stereo not given), the “inhibition” value was 0.69%.
For CC1=NN(C(=O)c2ccoc2C)C(O)(C(F)(F)F)C1 (stereo not given), the “inhibition” value was 5.07%.
For CC1=NN(C(=O)c2ccc(Cn3nc(C)c(Br)c3C)cc2)C(O)(C(F)(F)F)C1 (stereo not given), the “inhibition” value was -4.33%.
In the case of CC1=NN(C(=O)c2cc(C)nn2C)C(O)(C(F)(F)F)C1 (stereo not given), the “inhibition” value is reported as -3.55%.
For O=C(c1ccccc1[N+](=O)[O-])N1N=C(c2ccccc2)CC1(O)C(F)(F)F (stereo not given), the “inhibition” value was -1.38%.
With Cc1cc(C)cc(NC(=O)COC(=O)CC2CCCC2)c1 the “inhibition” value was 6.23%.
In the case of O=C(CC1CCCCC1)NCc1ccccc1, the “inhibition” value is reported as -2.3%.
With Cc1cc(Cl)ccc1NNC(=O)c1cccs1 the “inhibition” value was 28%.
In the case of CCN1CCN(Cc2cc(C(C)(C)C)c(O)c(C(C)(C)C)c2)CC1, the “inhibition” value is reported as -3.19%.
In the case of COc1cc(CNCCNC(=O)c2nonc2N)ccc1OCc1ccc(Cl)cc1, the “inhibition” value is reported as 18.4%.
In the case of O=C(NNc1ccc([N+](=O)[O-])cc1)C1CC1c1ccccc1 (stereo not given), the “inhibition” value is reported as 21.1%.
With Cc1cccc(OCC(O)Cn2c(=N)n(Cc3ccccc3)c3ccccc32)c1 (stereo not given) the “inhibition” value was 10.8%.
In the case of CCOc1ccc(Cn2c(=O)oc3ccccc32)cc1, the “inhibition” value is reported as 4%.
With Cc1ccc(C(=O)N2N=C(CC(C)C)CC2(O)C(F)(F)F)o1 (stereo not given) the “inhibition” value was 4.03%.
For O=C(C/C=N\OCc1ccc([N+](=O)[O-])cc1)Nc1ccc(Br)cc1, the “inhibition” value was 17.8%.
With CCSc1nsc(NC(=O)Nc2ccc(F)cc2F)n1 the “inhibition” value was 5.85%.
With C=CCc1ccc2oc(C(=O)OCC)cc(=O)c2c1O the “inhibition” value was 7.41%.
With CCC1(O)CC(c2ccccc2)=NN1C(=O)c1ccccc1F (stereo not given) the “inhibition” value was 6.6%.
For O=Cc1ccnc(-c2ccc(OC(=O)c3ccco3)cc2)n1, the “inhibition” value was 1.13%.
For COc1ccc(/C=N/NC(=O)C(=O)NCc2cccnc2)cc1OC, the “inhibition” value was -6.15%.
In the case of COc1cc(/C=N/Nc2ccc(Cl)c(C(=O)O)c2)ccc1OC(=O)c1cccs1, the “inhibition” value is reported as 5.49%.
For Cn1c(SCCOc2cccc(Cl)c2)nnc1-c1ccncc1, the “inhibition” value was -0.26%.
In the case of Cc1ccc(S(=O)(=O)NCC(=O)OCCOc2cccc(Cl)c2)cc1, the “inhibition” value is reported as 7.77%.
In the case of CN(CCS(=O)(=O)c1ccc(Cl)cc1)Cc1cccnc1, the “inhibition” value is reported as 1.79%.
In the case of Cc1ccc(NC(=O)CCSc2nnc(-c3ccco3)o2)cc1, the “inhibition” value is reported as -17.6%.
For CCCn1nnnc1NC(=O)COc1ccc(Br)cc1, the “inhibition” value was 4.6%.
In the case of CCCn1nnnc1NCc1ccc(CC)cc1, the “inhibition” value is reported as 5.44%.
For CCCn1nnnc1NCc1ccc(C(C)C)cc1, the “inhibition” value was 2.16%.
In the case of Cc1ccc(-c2nnc(NC3CCCC3)s2)cc1, the “inhibition” value is reported as 9.87%.
In the case of Oc1c(Br)cc(Br)cc1/C=N/c1nccs1, the “inhibition” value is reported as 1.77%.
With Cc1cccc(NCc2nnc(-c3ccccc3)o2)c1C the “inhibition” value was 6.77%.
In the case of Cc1cccc(NC(=O)c2n[nH]c([N+](=O)[O-])c2Br)c1C, the “inhibition” value is reported as 6.95%.
In the case of O=C(NCc1ccc(F)cc1)c1ccc(Br)o1, the “inhibition” value is reported as -8.86%.
In the case of C=C[C@]1(C)C=C2CCC3[C@](C)(CCC[C@@]3(C)C(=O)O)C2CC1 (stereo not given in full), the “inhibition” value is reported as 11.8%.
For CCn1nnc(NC(=O)c2ccc([N+](=O)[O-])o2)n1, the “inhibition” value was 7.33%.
With O=C(Nc1ccccc1N1CCN(C(=O)c2ccc(Cl)cc2)CC1)c1ccc([N+](=O)[O-])o1 the “inhibition” value was 9.94%.
In the case of O=C(c1ccc(Br)o1)N1CCC(Cc2ccccc2)CC1, the “inhibition” value is reported as 8.42%.
With CC1CCN(C(=O)C2COc3ccccc3O2)CC1 (stereo not given) the “inhibition” value was -4.97%.
For O=C1NC2(CCC3(CC2)OCCO3)NN1c1ccc(Cl)cc1, the “inhibition” value was -1.65%.
With O=C(COC(=O)Cc1ccc(Br)cc1)Nc1ccc(N2CCOCC2)cc1 the “inhibition” value was 3.83%.
In the case of Cc1c(NC(=O)c2coc(=O)c(Br)c2)c(=O)n(-c2ccccc2)n1C, the “inhibition” value is reported as -3.48%.
With O=C(NC1=NCCS1)c1ccc(-c2ccc(Cl)cc2)o1 the “inhibition” value was 17.6%.
For NC(=O)c1ccc(-c2ccc(Br)cc2)o1, the “inhibition” value was 17.1%.
With COc1ccc(C(=O)COC(=O)CCC(=O)c2cccs2)cc1 the “inhibition” value was 7.37%.
With COc1ccc(N=N/C(=C\O)C(=O)c2cccs2)cc1 the “inhibition” value was -1.77%.
For CC(CCc1ccccc1)NC(=O)COC(=O)c1cccs1 (stereo not given), the “inhibition” value was 7.79%.
For CC(C)(NO)/C(=N\O)c1ccccc1, the “inhibition” value was -0.87%.
With CCc1cc(C(c2ccncc2)N2CCN(C)CC2)c(NC(=O)c2ccccc2)s1 (stereo not given) the “inhibition” value was -2.97%.
For CCC1CCc2sc(C(=O)NCC3CCCO3)cc2C1 (stereo not given), the “inhibition” value was -2.23%.
In the case of COc1ccccc1N1CCN(C(=O)CCn2c(=O)[nH]c3ccsc3c2=O)CC1, the “inhibition” value is reported as 4.43%.
For CC(C)(C)c1ccc(C(=O)N2CCCC2)s1, the “inhibition” value was 1.22%.
With CC(=O)Oc1ccc(N(C(C)=O)S(=O)(=O)c2cccs2)c2ccccc12 the “inhibition” value was 0.62%.
For COc1cccc(OCC(=O)NNC(=O)c2cccs2)c1, the “inhibition” value was -1.49%.
With COc1ccc(-c2cc(O)cc(O)c2)cc1 the “inhibition” value was 0.3%.
With COc1ccc(-c2nc(C=O)cs2)cc1 the “inhibition” value was 24.4%.
In the case of CCc1ccc(C(C)NC(=O)C2CCCO2)cc1 (stereo not given), the “inhibition” value is reported as -2.83%.
With NC(N)=N/N=C/c1cccc([N+](=O)[O-])c1O the “inhibition” value was -3.2%.
In the case of CCOc1ccc(NC(=O)CCc2ccc(C)o2)cc1, the “inhibition” value is reported as 6.91%.
In the case of Cc1ccc2cc(/C=N/NC(=O)[C@H](C)NC(=O)OC(C)(C)C)c(Cl)nc2c1, the “inhibition” value is reported as 4.71%.
For COCC(=O)Nc1ccccc1NC(C)=O, the “inhibition” value was -2.75%.
With Cc1cccc(NC(=O)CO/N=C/c2ccc3c(c2)OCO3)c1 the “inhibition” value was 18%.
In the case of CCOC(=O)C(=CNNc1cccc(Cl)c1)C(=O)OCC, the “inhibition” value is reported as 5.8%.
For COc1ccc(C(=O)CCNc2ccc(F)cc2)cc1, the “inhibition” value was -0.64%.
With CCc1nnc(NC(=O)CN2CCN(Cc3ccc(F)cc3)CC2)s1 the “inhibition” value was -1.34%.
With O=C(CN1CCN(c2ccccc2)CC1)Nc1nnc(-c2ccccc2)s1 the “inhibition” value was 1.95%.
In the case of CCOC(=O)c1ccc(NC2OC(=O)c3ccccc32)cc1 (stereo not given), the “inhibition” value is reported as 6.55%.
In the case of CCOC(=O)c1ccc(N=C(CC)c2c(O)n(C)c(=O)n(C)c2=O)cc1, the “inhibition” value is reported as 4.28%.
With O=C(O)c1ccccc1C(=O)NNc1ccc(F)cc1 the “inhibition” value was 0.91%.
In the case of Nc1scc(-c2ccncc2)c1Cl, the “inhibition” value is reported as 3.7%.
With COc1ccc(C(C)NC(=O)CCc2ccccc2)cc1 (stereo not given) the “inhibition” value was 0.5%.
For CC(C)Oc1ccc(CNC(=O)Oc2ccccc2)cc1, the “inhibition” value was 0.25%.
For C/C(=N\NC(=O)c1ccccc1O)C1C(=O)c2ccccc2C1=O, the “inhibition” value was -0.04%.
For O=C(O)CCCCCN1C(=O)CSC1=S, the “inhibition” value was 24%.
In the case of Cc1cccc(CC(=O)NCC2CCCCC2)c1, the “inhibition” value is reported as -1.82%.
For Clc1ccccc1CSc1nnc([C@@H]2CCCN2)o1, the “inhibition” value was 3.84%.
For S=c1[nH]c2ccccc2o1, the “inhibition” value was -5.96%.
For Cc1cc(OCCOCCNCc2ccccc2)ccc1C(C)C, the “inhibition” value was 18.1%.
With Cc1ccc(CNCc2cc(Cl)ccc2O)cc1 the “inhibition” value was 5.45%.
